# Measurements as given in publication PMC7862700, “An all-to-all approach to the identification of sequence-specific readers for epigenetic DNA modifications on cytosine”.
# Legend:
# Assay in all cases: DAPPL (digital affinity profiling via proximity ligation, sequencing); 10 mM Tris-HCl pH 7.5, 50 mM NaCl, 1 mM DTT, 4% glycerol, room temperature, 30 min; GST-TFs on glutathione beads, 16-mer random dsDNA library, 0.1% formaldehyde crosslink after washing; high values mean tight binding
# [1] = molecular target: T1, FLI1 (Homo sapiens, UniProt Q01543 1-452); conditions: protein: recombinant; tags: N-terminal GST; dsDNA, one strand shown
# T1 sequence: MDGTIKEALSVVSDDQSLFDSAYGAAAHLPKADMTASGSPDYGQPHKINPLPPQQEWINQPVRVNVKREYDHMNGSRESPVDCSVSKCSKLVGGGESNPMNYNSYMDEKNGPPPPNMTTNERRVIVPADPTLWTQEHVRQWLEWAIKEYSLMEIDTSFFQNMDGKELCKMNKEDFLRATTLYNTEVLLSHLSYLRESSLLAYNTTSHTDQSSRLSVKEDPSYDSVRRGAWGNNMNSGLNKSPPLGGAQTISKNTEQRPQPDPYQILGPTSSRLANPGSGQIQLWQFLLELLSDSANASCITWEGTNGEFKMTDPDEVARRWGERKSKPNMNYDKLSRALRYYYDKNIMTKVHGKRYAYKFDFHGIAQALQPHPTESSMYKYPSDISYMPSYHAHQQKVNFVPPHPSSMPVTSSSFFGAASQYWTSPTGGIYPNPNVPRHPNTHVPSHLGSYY
# In short: (§1)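 After expression in yeast as GST fusions, human transcription factors were bound to glutathione beads, DNA-barcoded and mixed with a tag-only sample. The pools were incubated with 200 nmole of a 16-mer random double-stranded DNA library in Tris/NaCl/DTT/glycerol buffer (30 min, room temperature), washed and crosslinked with 0.1% formaldehyde. Proximity ligation with BsaI/T4 ligase ran for 1 h at 37 °C, before PCR amplification and sequencing on an Illumina NextSeq500. Binding signal is a hexamer's read frequency for a factor divided by its frequency for the tag-only sample.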
# [2] = molecular target: T2, ELK1 (Homo sapiens, UniProt P19419 1-428); conditions: protein: recombinant; tags: N-terminal GST; dsDNA, one strand shown
# T2 sequence: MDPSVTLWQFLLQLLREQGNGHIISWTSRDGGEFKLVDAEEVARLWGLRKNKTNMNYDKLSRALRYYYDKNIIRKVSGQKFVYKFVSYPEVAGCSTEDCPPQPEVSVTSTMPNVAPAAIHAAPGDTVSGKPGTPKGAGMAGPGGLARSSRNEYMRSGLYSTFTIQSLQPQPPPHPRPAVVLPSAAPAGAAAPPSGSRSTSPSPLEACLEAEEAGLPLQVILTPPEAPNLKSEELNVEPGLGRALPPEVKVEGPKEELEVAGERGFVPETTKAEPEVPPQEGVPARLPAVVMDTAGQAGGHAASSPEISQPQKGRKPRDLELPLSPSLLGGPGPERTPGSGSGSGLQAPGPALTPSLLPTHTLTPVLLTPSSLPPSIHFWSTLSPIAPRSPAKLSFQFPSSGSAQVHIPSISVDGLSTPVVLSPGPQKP
# In short: as §1
# [3] = molecular target: T3, GABPA (Homo sapiens, UniProt Q06546 1-454); conditions: protein: recombinant; tags: N-terminal GST; dsDNA, one strand shown
# T3 sequence: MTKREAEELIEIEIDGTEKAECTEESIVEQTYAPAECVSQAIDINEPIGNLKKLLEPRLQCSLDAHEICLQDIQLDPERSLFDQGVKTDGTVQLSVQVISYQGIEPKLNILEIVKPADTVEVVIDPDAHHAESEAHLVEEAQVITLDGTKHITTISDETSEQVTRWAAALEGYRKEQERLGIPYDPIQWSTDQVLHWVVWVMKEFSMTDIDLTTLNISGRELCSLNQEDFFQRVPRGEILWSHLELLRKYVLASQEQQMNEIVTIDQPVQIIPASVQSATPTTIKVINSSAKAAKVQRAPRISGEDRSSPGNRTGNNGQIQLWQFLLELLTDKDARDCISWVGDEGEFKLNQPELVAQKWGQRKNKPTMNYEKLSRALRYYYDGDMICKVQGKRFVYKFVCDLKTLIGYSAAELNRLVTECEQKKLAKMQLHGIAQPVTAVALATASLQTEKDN
# In short: as §1
# [4] = molecular target: T4, ERG (Homo sapiens, UniProt P11308 1-479); conditions: protein: recombinant; tags: N-terminal GST; dsDNA, one strand shown
# T4 sequence: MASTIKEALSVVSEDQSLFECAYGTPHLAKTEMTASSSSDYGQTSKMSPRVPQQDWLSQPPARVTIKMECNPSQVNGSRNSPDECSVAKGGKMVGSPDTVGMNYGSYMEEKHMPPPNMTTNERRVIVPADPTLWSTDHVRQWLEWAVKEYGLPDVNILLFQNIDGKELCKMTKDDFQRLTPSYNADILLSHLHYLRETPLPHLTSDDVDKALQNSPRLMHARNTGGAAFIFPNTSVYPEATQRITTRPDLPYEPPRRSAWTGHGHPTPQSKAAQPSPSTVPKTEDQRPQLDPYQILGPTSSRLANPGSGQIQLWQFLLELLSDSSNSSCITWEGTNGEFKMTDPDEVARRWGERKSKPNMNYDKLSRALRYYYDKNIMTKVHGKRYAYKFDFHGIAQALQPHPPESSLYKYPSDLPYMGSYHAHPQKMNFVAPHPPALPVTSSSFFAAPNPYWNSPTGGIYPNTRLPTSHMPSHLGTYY
# In short: as §1
# [5] = molecular target: ELF1 (Homo sapiens, UniProt P32519 1-619); conditions: protein: recombinant; tags: N-terminal GST; dsDNA, one strand shown
# In short: as §1
# [6] = molecular target: T5, EHF (Homo sapiens, UniProt Q9NZC4 1-300); conditions: protein: recombinant; tags: N-terminal GST; dsDNA, one strand shown
# T5 sequence: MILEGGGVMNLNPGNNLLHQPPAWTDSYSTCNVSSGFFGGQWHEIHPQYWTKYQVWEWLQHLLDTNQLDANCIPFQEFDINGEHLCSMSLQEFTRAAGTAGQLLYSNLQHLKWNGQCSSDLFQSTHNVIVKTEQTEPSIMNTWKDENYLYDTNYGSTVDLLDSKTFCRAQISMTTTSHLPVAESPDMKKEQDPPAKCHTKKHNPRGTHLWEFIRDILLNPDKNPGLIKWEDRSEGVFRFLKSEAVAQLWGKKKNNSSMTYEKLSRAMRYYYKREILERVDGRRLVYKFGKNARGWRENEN
# In short: as §1
# [7] = molecular target: SPI1 (Homo sapiens, UniProt P17947 1-270); conditions: protein: recombinant; tags: N-terminal GST; dsDNA, one strand shown
# In short: as §1
# [8] = molecular target: SPIB (Homo sapiens, UniProt Q01892 1-262); conditions: protein: recombinant; tags: N-terminal GST; dsDNA, one strand shown
# In short: as §1
# [9] = molecular target: T6, ELK3 (Homo sapiens, UniProt P41970 1-407); conditions: protein: recombinant; tags: N-terminal GST; dsDNA, one strand shown
# T6 sequence: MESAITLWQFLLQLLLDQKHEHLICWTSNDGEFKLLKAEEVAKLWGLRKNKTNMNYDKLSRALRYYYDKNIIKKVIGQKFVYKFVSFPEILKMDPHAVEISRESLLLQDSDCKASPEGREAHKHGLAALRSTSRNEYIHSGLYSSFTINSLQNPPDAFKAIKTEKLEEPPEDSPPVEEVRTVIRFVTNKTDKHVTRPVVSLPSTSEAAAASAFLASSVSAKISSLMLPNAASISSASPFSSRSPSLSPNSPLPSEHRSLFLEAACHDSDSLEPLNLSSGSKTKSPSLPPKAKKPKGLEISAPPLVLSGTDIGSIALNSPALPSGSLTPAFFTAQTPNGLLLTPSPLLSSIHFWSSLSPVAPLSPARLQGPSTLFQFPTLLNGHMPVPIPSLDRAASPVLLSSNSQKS
# In short: as §1
# [10] = molecular target: T7, FEV (Homo sapiens, UniProt Q99581 1-238); conditions: protein: recombinant; tags: N-terminal GST; dsDNA, one strand shown
# T7 sequence: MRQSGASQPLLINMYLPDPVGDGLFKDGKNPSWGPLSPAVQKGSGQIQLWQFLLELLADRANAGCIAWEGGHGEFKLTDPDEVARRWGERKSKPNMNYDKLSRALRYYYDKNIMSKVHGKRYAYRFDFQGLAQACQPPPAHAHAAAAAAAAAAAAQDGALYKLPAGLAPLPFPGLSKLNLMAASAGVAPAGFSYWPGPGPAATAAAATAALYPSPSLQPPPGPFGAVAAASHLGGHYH
# In short: as §1
# [11] = molecular target: ETV5 (Homo sapiens, UniProt P41161 1-510); conditions: protein: recombinant; tags: N-terminal GST; dsDNA, one strand shown
# In short: as §1
# [12] = molecular target: HSF1 (Homo sapiens, UniProt Q00613 1-529); conditions: protein: recombinant; tags: N-terminal GST; chain copies: 3; dsDNA, one strand shown
# In short: as §1
# [13] = molecular target: T8, SPIC (Homo sapiens, UniProt Q8N5J4 1-248); conditions: protein: recombinant; tags: N-terminal GST; dsDNA, one strand shown
# T8 sequence: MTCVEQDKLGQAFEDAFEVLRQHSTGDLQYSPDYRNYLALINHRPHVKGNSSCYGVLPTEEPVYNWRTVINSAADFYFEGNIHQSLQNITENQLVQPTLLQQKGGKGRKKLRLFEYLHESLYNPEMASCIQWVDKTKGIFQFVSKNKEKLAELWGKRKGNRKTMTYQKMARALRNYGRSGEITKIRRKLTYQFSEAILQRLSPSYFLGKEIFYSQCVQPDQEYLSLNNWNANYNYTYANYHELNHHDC
# In short: as §1
# [14] = molecular target: ELF4 (Homo sapiens, UniProt Q99607 1-663); conditions: protein: recombinant; tags: N-terminal GST; dsDNA, one strand shown
# In short: as §1
# [15] = molecular target: T9, ELK4 (Homo sapiens, UniProt P28324-2 1-405); conditions: protein: recombinant; tags: N-terminal GST; dsDNA, one strand shown
# T9 sequence: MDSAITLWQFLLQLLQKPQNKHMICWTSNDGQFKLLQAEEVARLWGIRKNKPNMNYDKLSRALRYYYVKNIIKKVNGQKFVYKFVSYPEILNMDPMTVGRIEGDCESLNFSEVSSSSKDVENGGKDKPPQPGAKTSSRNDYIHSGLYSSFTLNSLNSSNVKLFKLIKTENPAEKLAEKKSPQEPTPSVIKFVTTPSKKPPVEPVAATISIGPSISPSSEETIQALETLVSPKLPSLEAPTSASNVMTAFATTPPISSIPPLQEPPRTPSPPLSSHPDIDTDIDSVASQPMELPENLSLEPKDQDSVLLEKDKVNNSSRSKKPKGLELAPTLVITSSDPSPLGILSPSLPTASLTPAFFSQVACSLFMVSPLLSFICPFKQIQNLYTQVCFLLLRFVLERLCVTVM
# In short: as §1
# [16] = molecular target: T10, ETV2 (Homo sapiens, UniProt O00321 1-342); conditions: protein: recombinant; tags: N-terminal GST; dsDNA, one strand shown
# T10 sequence: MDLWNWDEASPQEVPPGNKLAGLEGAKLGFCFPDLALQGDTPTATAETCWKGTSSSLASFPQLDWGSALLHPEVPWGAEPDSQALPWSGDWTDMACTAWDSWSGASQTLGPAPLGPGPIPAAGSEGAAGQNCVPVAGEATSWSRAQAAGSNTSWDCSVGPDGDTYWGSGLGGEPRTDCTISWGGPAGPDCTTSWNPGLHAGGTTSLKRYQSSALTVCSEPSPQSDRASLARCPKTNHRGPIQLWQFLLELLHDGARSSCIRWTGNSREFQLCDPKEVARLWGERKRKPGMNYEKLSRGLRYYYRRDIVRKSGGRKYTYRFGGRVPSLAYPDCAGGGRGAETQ
# In short: as §1
# [17] = molecular target: T11, ELF3 (Homo sapiens, UniProt P78545 1-371); conditions: protein: recombinant; tags: N-terminal GST; dsDNA, one strand shown
# T11 sequence: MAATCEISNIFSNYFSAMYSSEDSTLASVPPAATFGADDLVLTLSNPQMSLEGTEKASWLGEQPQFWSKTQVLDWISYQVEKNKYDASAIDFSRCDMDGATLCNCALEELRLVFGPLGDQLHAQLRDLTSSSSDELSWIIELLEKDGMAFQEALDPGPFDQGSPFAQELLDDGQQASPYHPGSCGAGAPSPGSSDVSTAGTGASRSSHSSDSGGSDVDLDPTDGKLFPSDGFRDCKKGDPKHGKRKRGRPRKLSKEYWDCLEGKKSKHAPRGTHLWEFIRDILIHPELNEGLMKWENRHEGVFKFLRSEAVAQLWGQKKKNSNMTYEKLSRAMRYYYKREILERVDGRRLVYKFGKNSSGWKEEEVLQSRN
# In short: as §1
# [18] = molecular target: CRX (Homo sapiens, UniProt O43186 1-299); conditions: protein: recombinant; tags: N-terminal GST; dsDNA, one strand shown
# In short: as §1
# [19] = molecular target: ETV1 (Homo sapiens, UniProt P50549 1-477); conditions: protein: recombinant; tags: N-terminal GST; dsDNA, one strand shown
# In short: as §1
# Sequence of ELF1 (P32519 whole entry): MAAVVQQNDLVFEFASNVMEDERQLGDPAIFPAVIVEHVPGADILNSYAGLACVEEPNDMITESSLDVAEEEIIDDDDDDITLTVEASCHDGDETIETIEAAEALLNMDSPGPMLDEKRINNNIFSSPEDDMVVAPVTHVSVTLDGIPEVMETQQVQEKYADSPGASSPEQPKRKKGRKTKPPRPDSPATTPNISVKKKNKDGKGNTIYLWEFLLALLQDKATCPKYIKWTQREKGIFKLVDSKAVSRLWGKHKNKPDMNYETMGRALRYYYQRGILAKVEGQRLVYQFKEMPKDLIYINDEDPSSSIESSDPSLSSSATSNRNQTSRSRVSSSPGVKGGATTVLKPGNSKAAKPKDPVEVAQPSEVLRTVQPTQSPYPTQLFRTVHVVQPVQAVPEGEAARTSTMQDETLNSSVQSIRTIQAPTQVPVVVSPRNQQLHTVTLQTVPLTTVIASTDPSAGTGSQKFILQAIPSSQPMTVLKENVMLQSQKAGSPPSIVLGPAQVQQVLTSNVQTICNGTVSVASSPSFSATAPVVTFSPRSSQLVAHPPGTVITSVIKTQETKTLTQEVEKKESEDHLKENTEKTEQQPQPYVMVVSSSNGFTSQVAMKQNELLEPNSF
# Sequence of ETV1 (P50549 whole entry): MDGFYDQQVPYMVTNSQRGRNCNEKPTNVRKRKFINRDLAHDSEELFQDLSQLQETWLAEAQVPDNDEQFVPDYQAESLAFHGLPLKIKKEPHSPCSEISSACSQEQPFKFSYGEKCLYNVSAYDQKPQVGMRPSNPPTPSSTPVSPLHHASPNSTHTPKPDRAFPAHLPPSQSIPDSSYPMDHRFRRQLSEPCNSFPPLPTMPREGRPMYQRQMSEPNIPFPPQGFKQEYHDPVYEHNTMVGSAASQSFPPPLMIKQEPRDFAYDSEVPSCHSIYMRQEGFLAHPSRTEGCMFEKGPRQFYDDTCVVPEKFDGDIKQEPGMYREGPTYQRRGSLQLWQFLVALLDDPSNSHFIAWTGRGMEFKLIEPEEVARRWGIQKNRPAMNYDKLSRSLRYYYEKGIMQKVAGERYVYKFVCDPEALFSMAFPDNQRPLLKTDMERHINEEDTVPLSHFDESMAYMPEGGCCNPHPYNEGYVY
# Sequence of HSF1 (Q00613 whole entry): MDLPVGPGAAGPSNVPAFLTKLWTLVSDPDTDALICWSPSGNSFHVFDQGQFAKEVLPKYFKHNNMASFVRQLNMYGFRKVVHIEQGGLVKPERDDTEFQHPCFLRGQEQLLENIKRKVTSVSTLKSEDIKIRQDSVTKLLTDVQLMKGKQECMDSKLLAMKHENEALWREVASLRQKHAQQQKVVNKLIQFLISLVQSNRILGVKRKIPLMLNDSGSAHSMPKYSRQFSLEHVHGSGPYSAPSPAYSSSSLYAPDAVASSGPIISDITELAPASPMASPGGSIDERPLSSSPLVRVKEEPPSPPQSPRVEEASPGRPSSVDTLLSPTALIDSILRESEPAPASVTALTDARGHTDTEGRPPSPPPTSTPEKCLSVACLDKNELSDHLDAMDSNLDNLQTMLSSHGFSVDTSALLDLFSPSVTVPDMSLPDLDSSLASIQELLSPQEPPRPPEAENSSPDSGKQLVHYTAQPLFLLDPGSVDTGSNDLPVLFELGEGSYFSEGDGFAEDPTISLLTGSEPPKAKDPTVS
# Sequence of SPIB (Q01892 whole entry): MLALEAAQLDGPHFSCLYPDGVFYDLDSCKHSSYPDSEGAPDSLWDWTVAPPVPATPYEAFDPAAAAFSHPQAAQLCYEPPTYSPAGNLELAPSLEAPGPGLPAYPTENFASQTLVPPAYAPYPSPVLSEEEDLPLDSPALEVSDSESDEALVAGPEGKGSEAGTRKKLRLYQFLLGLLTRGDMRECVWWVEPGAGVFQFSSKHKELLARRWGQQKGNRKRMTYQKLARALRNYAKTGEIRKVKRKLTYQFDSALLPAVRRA
# Sequence of ETV5 (P41161 whole entry): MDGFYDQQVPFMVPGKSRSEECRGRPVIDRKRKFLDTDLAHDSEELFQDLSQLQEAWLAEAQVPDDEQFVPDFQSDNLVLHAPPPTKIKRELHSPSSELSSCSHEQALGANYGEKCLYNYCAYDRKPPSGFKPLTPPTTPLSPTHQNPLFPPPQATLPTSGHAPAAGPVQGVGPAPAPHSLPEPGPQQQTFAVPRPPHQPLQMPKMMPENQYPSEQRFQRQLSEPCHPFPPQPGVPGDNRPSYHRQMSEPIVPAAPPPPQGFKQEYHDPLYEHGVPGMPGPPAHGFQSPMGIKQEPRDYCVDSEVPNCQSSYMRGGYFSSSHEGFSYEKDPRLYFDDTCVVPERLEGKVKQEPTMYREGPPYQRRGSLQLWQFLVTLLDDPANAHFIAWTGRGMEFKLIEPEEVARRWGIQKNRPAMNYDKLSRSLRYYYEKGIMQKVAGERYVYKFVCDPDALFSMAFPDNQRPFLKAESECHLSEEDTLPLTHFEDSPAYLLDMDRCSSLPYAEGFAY
# Sequence of ELF4 (Q99607 whole entry): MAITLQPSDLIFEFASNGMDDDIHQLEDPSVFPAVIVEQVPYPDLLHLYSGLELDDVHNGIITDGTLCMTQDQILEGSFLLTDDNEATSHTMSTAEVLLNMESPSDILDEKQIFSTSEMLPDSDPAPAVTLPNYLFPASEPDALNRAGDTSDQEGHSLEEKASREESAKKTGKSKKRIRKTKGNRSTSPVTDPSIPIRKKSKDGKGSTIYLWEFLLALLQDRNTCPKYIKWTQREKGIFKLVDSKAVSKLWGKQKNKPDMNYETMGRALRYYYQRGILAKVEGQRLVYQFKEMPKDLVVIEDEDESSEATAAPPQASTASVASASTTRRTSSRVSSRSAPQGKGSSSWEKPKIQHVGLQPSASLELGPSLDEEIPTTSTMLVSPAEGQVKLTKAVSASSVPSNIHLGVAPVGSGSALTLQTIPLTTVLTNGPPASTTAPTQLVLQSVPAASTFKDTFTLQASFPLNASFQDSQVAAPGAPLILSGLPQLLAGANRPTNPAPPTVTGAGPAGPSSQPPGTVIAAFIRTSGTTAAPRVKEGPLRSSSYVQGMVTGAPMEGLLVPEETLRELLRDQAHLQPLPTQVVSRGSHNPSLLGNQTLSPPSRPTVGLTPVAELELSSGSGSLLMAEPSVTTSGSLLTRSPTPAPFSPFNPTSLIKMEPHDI
# Sequence of CRX (O43186 whole entry): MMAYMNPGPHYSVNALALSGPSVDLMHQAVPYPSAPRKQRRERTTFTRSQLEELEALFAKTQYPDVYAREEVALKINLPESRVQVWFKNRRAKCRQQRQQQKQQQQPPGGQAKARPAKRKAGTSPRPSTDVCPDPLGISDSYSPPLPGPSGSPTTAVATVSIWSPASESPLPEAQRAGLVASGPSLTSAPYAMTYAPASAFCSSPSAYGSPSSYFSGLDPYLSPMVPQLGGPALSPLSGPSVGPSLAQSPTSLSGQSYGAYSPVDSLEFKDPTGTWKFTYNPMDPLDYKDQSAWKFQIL
sequence,measurement,setting,value
ACTTTG,binding signal,[1],"1.27 fold enrichment (6-mer frequency, TF over GST control)"
same,binding signal,[2],"1.29 fold enrichment (6-mer frequency, TF over GST control)"
same,binding signal,[3],"1.12 fold enrichment (6-mer frequency, TF over GST control)"
same,binding signal,[4],"1.19 fold enrichment (6-mer frequency, TF over GST control)"
same,binding signal,[5],"1.26 fold enrichment (6-mer frequency, TF over GST control)"
same,binding signal,[6],"1.19 fold enrichment (6-mer frequency, TF over GST control)"
same,binding signal,[7],"1.2 fold enrichment (6-mer frequency, TF over GST control)"
same,binding signal,[8],"1.16 fold enrichment (6-mer frequency, TF over GST control)"
same,binding signal,[9],"1.07 fold enrichment (6-mer frequency, TF over GST control)"
same,binding signal,[10],"1.13 fold enrichment (6-mer frequency, TF over GST control)"
same,binding signal,[11],"1.3 fold enrichment (6-mer frequency, TF over GST control)"
same,binding signal,[12],"1.14 fold enrichment (6-mer frequency, TF over GST control)"
same,binding signal,[13],"1.33 fold enrichment (6-mer frequency, TF over GST control)"
same,binding signal,[14],"1.29 fold enrichment (6-mer frequency, TF over GST control)"
same,binding signal,[15],"1.22 fold enrichment (6-mer frequency, TF over GST control)"
same,binding signal,[16],"1.39 fold enrichment (6-mer frequency, TF over GST control)"
same,binding signal,[17],"1.28 fold enrichment (6-mer frequency, TF over GST control)"
same,binding signal,[18],"1.18 fold enrichment (6-mer frequency, TF over GST control)"
same,binding signal,[19],"1.21 fold enrichment (6-mer frequency, TF over GST control)"
